From PubChem BioAssay (NCATS) come the findings set out here.

A number with no mark means an inactive call. Inconclusive results are not listed. Activity calls are given as the source filed them. Unless noted, the call rests on the fitted dose curve; in most records, active means well fitted curve in the direction sought with a large enough effect; inconclusive means small, poorly fitted or top-dose-only effect, or another doubt; inactive means no such curve, though single readings can be large; an effect the other way counts as inactive or inconclusive.

Test [1] is described as follows: qHTS Assay for Identification of Small Molecule Antagonists for NFkB Signaling Pathway (AID 895; active means well fitted inhibition curve with a large enough effect in the signal ratio, with a control signal flat, not every such curve was filed as active; the % refers to the signal ratio; further: on the % scale 0 is the no-effect control and ±100 the full control effect). The method, boiled down: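 ME-180 NFkB-bla cells (beta-lactamase under NFkB response element), plated overnight, treated with compound then 10 pM TNF alpha (about EC50) for 5 hrs at 37 C. LiveBLAzer FRET read at 460/530 nm emission, 405 nm excitation.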
A short description of test [2]: qHTS Assay for Identification of Small Molecule Agonists for Thrombopoietin (TPO) Signaling Pathway (AID 917). Further: on the % scale 0 is the no-effect control and ±100 the full control effect. A digest of the protocol:
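Murine Ba/F3 cells expressing human TPO receptor and GPIIb-promoter luciferase, IL-3-starved overnight, given compound plus TPO at 26 pM (EC50). After 24 h at 37 C, 5% CO2, luminescence read.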

For test [3], the target named is Muscarinic acetylcholine receptor M1 (Rattus norvegicus) (UniProt P08482). Kind of test: qHTS Assay for Antagonists of Acetylcholine Muscarinic M1 Receptor: Measurement of IP-One Response (AID 944). Further: nearly all actives have a fitted effect of over 75% in size. A digest of the protocol:
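Steps: plate transfected CHO-M1 cells overnight; add test compound, 10 min; add carbachol (200 nM, EC80) in stimulation buffer with LiCl; incubate 30 min; add labelled IP1 tracer and anti-IP1 antibody in lysis buffer; read HTRF after 10 min.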

For test [4], the target named is Pyruvate kinase PKM (Homo sapiens) (UniProt P14618). Kind of test: qHTS Assay for Activators of Human Muscle Pyruvate Kinase (AID 954; active means well fitted curve in the direction sought with a large enough effect, not every such curve was filed as active;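 further: 0% = uninhibited enzyme and -100% = no enzyme or full thiadiazolimine inhibition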). A digest of the protocol: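 Luminescence from a luciferase ATP-detection/stop reagent reported PKM2 activity. Reactions contained 0.1 nM purified human enzyme, 0.5 mM PEP, 0.1 mM ADP and 7 mM MgCl2 at pH 7.2, run 1 h at RT.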
In test [5] the target is Alpha-galactosidase (Coffea arabica) (UniProt Q42656). Kind of test: Counterscreen for Glucocerebrosidase Inhibitors: qHTS Assay for Coffee Bean alpha-Galactosidase at pH 4.5 (AID 957).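 Further: plate controls were enzyme alone for no effect and no enzyme for full effect.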 A digest of the protocol: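 AC50 values derive from Hill-equation modeling of concentration-response data, normalized to no-enzyme and full-activity controls. The pH 4.5 citrate assay used 2 nM coffee bean enzyme and 80 uM fluorogenic substrate for 20 min.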

Test [6] has the same target. Description: Counterscreen for Glucocerebrosidase Inhibitors: qHTS Assay for Coffee Bean alpha-Galactosidase at pH 5.9 (AID 998).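 Further: plate controls were uninhibited enzyme for no effect and no-enzyme basal signal for full effect.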 The method, boiled down: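 Green coffee bean enzyme (2 nM) with 4-methylumbelliferyl alpha-D-galactopyranoside (80 uM) in 50 mM citric acid, 0.005% Tween-20, pH 5.9, 20 min at room temperature; compounds 0.7 nM–77 uM. Stopped at pH 10, fluorescence Ex365/Em440; Hill-fit AC50.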

In test [7] the target is Cytochrome P450 2C9 (Homo sapiens) (UniProt P11712). Kind of test: qHTS Assay for Inhibitors and Substrates of Cytochrome P450 2C9 (AID 883). Further: nearly all actives have a fitted effect of over 60% in size. Further: potency means the concentration at half of the fitted maximal effect. A digest of the protocol: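 Human CYP2C9 (10nM) with Luciferin-H at 100uM (its KM) in 25mM KPO4; compound preincubated 10 min at 37C, then NADPH regeneration for 60 min at 37C. Luciferin read by luminescence after detection reagent; normalized to 57uM sulphaphenazole as full inhibition.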

The target in test [8] is Cytochrome P450 2C19 (Homo sapiens) (UniProt P33261). Description: qHTS Assay for Inhibitors and Substrates of Cytochrome P450 2C19 (AID 899). Further: nearly all actives have a fitted effect of over 60% in size. Further: potency means the concentration at half of the fitted maximal effect. The method, boiled down:
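5 nM human CYP2C19 with 10uM Luciferin-H EGE (at KM) in 50mM KPO4, compound preincubated 10 min at 37C, then NADPH regeneration for 60 min at 37C. Luciferin read by luminescence after detection reagent; normalized to 57uM ketoconazole as full inhibition.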

For test [9], the target named is Muscarinic acetylcholine receptor M1 (Rattus norvegicus) (UniProt P08482). Description: qHTS Assay for Antagonists of Acetylcholine Muscarinic M1 Receptor: Kinetic Measurement of Intracellular Calcium Response (AID 943).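 Further: Fluo-4 calcium signal as peak divided by basal fluorescence over 4 min; nearly all actives have a fitted effect of over 75% in size.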 The method, boiled down: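 Intracellular calcium flux, recorded with Fluo-4 in a kinetic plate reader, served as signal; the response to carbachol at EC80 (100 nM final) was taken as maximal over minimal fluorescence after a 10 min compound pre-incubation in rat M1-CHO cells.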

Test [10] in a line: NFAT Signaling Pathway (AID 444; active means well fitted curve in either direction with a large enough effect, not every such curve was filed as active;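 further: carbachol stimulus at about its EC50 of 1 µM final; on the % scale 0 is the no-effect control and ±100 the full control effect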). Particulars: Jurkat NFAT-bla M1, carbachol, beta-lactamase ratio, 5 h; at 38 µM (top of the series). A digest of the protocol:
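Jurkat cells with NFAT-driven β-lactamase reporter and co-expressed M1 receptor, stimulated with carbachol (final 1 uM, ~EC50), compound titration, 5 h at 37 °C. CCF4 loaded 1 h at RT; 460/530 nm ratio gave %activity and AC50.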

Test [11] addresses DNA repair nuclease/redox regulator APEX1 (Homo sapiens) (UniProt P27695). Description: qHTS Validation Assay for Inhibitors of the Human Apurinic/apyrimidinic Endonuclease 1 (APE1) (AID 1705;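 further: TAMRA fluorescence gain over two minutes as APE1 cuts a quenched THF abasic duplex; on the % scale 0 is the no-effect control and ±100 the full control effect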). The method, boiled down:
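Fluorogenic double-stranded THF abasic-site substrate (5'-TAMRA/3'-BHQ-2), 50 nM final. Enzyme preincubated with compound 15 min at room temperature, then substrate added. Kinetic fluorescence (ex 525/em 598 nm) read three times at 60 s intervals; activity taken as third-minus-first read difference.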

Test [12] can be described thus: Counterscreen for APE1 Inhibitors: Fluorescent Dye Displacement Validation Assay (AID 1707).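 Further: plate controls were ThO with dsDNA and no compound for no effect and ThO without dsDNA for full effect.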 A digest of the protocol: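 Thiazole Orange displacement from dsDNA: 250 nM ThO with 50 nM TAMRA-labelled abasic-site (tetrahydrofuran) duplex in 50 mM Tris-HCl pH7.5, 50mM NaCl, 2 mM MgCl2, 0.01% Tween-20. Loss of endpoint fluorescence (ex 480 nm, em 540 nm) flags DNA binders.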

A short description of test [13]: qHTS for differential inhibitors of proliferation of Plasmodium falciparum line Dd2 (AID 1882).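 Further: compound exposure of 72 h on infected erythrocytes; plate controls were DMSO vehicle for no effect and 0.29 µM artemisinin for full effect; nearly all actives have a fitted effect of over 65% in size.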 Conditions: Potency: Plasmodium falciparum Dd2 proliferation inhibition. The method, boiled down: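 SYBR Green I DNA fluorescence read-out, ex 485/em 535 nm. Signals were normalized to 0.29 uM artemisinin and DMSO wells, then corrected using vehicle-only plates flanking each stack. Parasite growth ran 72 h in erythrocytes before lysis.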

Test [14] has as its target Ferritin light chain (Equus caballus) (UniProt P02791). Description: qHTS Validation Assay for Identification of Novel General Anesthetics (AID 2323). Further: on the % scale 0 is the no-effect control and ±100 the full control effect. A digest of the protocol:
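Horse-spleen apoferritin (10 uM) in PBS with 50% saturated 1-aminoanthracene; compounds pin-transferred, 10 min at room temperature. Fluorescence read at 380/535 nm, normalized to free 1-AMA and 1-AMA/apoferritin values; four-parameter Hill fit.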

Test [15] deals with ATP-dependent DNA helicase Q1 (Homo sapiens) (UniProt P46063). Description: qHTS Validation Assay for Inhibitors of RecQ-Like Dna Helicase 1 (RECQ1) (AID 2353).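 Further: plate controls were DMSO vehicle for no effect and enzyme-free control for full effect.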 A digest of the protocol:
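50 nM RECQ1T1 preincubated 15 min with compound in Tris pH 8.0 buffer with MgCl2, DTT, Tween-20 and 2.5 ug/ml poly(dI-dC); started with 200 nM TAMRA/BHQ-2 forked duplex and 2 mM ATP. Unwinding read as fluorescence (525/598 nm), two reads 2 h apart.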

For test [16], the target named is RecQ-like DNA helicase BLM (Homo sapiens) (UniProt P54132). Description: qHTS Validation Assay for Inhibitors of Bloom's syndrome helicase (BLM) (AID 2364).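 Further: plate controls were DMSO vehicle for no effect and enzyme-free control for full effect.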 The method, boiled down:
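50 nM BLM preincubated 15 min at room temperature with compound in pH 8.0 Tris buffer containing 2.5 ug/ml poly(dI-dC); started with 200 nM TAMRA/BHQ-2 forked duplex and 2 mM ATP (final). Unwinding read as TAMRA fluorescence increase, two reads 2 h apart.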

The nature of test [17]: Validation screen for inhibitors of Lassa infection (AID 463096; calls by dose curve; further: potency means the concentration at half of the fitted maximal effect).
Test [18] has as its target Transient receptor potential cation channel subfamily V member 1 (Homo sapiens) (UniProt Q8NER1). Kind of test: HTS Assay for Compounds that Act as Enhancers of the Vanilloid Receptor 1 (AID 488979). Further: 0% is about no effect. The method, boiled down: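 TRPV1 cells loaded with Fluo-8 calcium dye; compound added and Ca2+ signal (ex 480/em 520 nm) followed 3 min, then capsaicin at EC20 added and read 2 more min to detect enhancement.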

The target of test [19] is Thyrotropin-releasing hormone receptor (Homo sapiens) (UniProt P34981). Description: qHTS for Small Molecule Agonists and Allosteric Enhancers of Human TRH Receptor: Validation Screen for Agonists (AID 493127;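 active means calcium activation more than 3 SD above the typical response in the agonist read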;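 further: intracellular calcium rise by fluo-8 fluorescence before TRH EC20 addition; 0% is about no effect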). Conditions: TRH receptor agonist cell assay; at 2 µM; hits give high values. A digest of the protocol:
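Gq-coupled calcium mobilization in TRHR cells after compound addition, monitored kinetically with fluo-8 dye on an FDSS reader.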

Sequence of Cytochrome P450 2C19 (Homo sapiens) (P33261 whole entry, looked up): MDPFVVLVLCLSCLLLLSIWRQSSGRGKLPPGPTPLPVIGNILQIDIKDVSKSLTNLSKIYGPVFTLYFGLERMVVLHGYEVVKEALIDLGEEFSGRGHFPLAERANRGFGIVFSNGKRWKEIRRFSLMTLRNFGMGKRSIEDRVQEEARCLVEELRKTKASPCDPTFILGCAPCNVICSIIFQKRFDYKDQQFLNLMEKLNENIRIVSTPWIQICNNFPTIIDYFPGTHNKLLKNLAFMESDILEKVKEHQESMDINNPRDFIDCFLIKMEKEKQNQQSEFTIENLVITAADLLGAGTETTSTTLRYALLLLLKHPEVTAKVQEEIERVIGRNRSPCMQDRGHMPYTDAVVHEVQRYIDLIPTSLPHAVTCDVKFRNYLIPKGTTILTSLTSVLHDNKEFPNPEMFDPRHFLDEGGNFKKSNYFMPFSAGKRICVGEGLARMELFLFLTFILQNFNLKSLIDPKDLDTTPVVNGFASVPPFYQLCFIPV
Sequence of Muscarinic acetylcholine receptor M1 (Rattus norvegicus) (P08482 whole entry, looked up): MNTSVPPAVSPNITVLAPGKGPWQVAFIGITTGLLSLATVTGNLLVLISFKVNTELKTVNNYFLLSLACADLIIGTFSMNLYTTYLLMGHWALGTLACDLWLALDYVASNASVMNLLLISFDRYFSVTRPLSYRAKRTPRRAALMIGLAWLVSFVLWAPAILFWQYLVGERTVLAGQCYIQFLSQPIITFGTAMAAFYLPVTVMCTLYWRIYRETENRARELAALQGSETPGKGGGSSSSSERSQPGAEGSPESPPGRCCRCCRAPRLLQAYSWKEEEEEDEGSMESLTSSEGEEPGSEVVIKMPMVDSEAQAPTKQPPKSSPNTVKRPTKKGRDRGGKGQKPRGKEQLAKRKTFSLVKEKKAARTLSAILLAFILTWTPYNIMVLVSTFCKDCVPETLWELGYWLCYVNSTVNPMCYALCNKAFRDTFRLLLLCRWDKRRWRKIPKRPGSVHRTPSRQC
Sequence of Thyrotropin-releasing hormone receptor (Homo sapiens) (P34981 whole entry, looked up): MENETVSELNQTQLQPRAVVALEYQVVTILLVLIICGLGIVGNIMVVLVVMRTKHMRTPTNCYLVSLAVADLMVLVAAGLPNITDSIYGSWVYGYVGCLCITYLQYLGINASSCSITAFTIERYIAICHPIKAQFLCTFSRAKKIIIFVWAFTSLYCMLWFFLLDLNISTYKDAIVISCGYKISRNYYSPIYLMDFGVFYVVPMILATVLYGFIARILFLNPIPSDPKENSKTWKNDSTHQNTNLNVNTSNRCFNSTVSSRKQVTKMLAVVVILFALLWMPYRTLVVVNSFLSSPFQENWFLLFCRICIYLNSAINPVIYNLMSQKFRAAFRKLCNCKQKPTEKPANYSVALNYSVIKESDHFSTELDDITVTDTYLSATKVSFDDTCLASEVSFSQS
Sequence of RecQ-like DNA helicase BLM (Homo sapiens) (P54132 whole entry, looked up): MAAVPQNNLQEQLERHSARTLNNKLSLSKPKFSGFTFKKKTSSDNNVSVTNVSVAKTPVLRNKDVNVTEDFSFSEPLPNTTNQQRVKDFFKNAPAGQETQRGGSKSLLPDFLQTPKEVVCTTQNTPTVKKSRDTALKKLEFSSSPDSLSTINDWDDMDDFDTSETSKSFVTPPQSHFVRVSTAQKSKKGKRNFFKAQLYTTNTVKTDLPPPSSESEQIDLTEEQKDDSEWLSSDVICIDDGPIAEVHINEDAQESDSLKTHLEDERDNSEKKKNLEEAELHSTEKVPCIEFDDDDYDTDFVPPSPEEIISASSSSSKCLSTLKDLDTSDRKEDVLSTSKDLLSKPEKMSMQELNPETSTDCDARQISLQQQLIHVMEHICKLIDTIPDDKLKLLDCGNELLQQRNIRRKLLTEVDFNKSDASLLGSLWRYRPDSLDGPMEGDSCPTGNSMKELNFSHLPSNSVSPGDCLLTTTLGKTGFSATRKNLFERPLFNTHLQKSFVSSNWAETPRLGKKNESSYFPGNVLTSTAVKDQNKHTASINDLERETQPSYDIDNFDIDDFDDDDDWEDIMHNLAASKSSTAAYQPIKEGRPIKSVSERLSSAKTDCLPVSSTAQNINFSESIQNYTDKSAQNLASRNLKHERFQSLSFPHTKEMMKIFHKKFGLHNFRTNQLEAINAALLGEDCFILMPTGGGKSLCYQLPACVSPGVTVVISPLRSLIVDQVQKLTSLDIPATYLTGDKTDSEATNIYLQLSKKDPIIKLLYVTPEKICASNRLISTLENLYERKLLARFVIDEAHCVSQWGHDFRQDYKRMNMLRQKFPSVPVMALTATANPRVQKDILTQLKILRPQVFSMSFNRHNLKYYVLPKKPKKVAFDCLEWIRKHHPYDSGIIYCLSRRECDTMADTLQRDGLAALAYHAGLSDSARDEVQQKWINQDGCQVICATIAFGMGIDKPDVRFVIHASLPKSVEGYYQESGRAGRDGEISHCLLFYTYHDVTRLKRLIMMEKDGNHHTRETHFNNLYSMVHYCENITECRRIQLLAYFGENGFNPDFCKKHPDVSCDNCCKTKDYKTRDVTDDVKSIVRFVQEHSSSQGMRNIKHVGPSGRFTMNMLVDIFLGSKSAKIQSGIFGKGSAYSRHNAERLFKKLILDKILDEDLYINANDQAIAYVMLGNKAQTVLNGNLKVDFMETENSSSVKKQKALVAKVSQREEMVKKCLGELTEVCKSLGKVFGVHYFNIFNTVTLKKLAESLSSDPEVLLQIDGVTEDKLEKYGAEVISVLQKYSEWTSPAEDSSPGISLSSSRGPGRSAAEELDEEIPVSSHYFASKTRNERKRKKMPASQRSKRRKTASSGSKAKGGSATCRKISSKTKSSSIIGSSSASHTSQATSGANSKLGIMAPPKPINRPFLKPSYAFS
Sequence of ATP-dependent DNA helicase Q1 (Homo sapiens) (P46063 whole entry, looked up): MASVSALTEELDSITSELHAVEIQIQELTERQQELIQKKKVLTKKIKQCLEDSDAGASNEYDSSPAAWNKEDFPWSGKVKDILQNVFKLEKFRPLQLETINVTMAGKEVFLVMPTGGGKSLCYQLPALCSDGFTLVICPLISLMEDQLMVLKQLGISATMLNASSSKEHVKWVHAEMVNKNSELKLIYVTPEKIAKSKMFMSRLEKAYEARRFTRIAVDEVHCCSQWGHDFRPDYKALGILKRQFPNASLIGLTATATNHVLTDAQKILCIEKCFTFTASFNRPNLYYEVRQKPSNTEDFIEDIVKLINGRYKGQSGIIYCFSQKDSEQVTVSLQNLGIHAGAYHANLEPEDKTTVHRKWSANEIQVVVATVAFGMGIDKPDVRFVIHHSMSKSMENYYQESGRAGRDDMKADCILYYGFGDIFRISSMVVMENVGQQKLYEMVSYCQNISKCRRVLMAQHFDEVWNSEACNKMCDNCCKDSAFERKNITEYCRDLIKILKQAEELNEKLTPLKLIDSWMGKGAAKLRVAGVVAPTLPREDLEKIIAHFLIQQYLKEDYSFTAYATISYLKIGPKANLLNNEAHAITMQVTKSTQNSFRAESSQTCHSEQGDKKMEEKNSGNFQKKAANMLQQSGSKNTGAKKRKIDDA
Sequence of Pyruvate kinase PKM (Homo sapiens) (P14618 whole entry, looked up): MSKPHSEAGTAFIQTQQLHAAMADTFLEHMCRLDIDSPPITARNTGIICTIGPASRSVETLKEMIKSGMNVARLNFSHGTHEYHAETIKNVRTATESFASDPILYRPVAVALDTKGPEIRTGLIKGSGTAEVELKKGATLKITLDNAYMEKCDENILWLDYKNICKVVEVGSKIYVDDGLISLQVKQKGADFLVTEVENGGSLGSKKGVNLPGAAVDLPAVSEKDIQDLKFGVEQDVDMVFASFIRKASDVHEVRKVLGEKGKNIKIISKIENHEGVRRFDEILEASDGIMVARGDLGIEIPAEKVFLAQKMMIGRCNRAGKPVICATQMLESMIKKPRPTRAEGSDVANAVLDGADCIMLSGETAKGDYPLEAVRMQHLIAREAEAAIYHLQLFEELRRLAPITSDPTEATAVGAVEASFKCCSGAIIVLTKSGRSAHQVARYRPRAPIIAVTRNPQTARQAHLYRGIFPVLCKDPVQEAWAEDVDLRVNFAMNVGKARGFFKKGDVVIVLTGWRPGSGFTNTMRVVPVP
Sequence of Cytochrome P450 2C9 (Homo sapiens) (P11712 whole entry, looked up): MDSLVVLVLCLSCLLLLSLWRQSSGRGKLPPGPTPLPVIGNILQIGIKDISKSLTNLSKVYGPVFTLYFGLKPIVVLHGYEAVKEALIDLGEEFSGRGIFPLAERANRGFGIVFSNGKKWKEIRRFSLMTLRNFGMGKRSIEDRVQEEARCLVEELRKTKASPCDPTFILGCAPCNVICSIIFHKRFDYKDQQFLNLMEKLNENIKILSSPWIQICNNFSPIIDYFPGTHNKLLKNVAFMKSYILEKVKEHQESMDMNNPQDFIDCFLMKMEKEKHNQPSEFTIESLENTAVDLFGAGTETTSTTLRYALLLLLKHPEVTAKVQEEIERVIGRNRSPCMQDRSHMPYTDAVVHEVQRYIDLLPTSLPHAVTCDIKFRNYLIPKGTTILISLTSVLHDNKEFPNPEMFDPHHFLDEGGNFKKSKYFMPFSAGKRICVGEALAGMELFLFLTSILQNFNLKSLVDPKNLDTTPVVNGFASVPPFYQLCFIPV
Sequence of Alpha-galactosidase (Coffea arabica) (Q42656 whole entry, looked up): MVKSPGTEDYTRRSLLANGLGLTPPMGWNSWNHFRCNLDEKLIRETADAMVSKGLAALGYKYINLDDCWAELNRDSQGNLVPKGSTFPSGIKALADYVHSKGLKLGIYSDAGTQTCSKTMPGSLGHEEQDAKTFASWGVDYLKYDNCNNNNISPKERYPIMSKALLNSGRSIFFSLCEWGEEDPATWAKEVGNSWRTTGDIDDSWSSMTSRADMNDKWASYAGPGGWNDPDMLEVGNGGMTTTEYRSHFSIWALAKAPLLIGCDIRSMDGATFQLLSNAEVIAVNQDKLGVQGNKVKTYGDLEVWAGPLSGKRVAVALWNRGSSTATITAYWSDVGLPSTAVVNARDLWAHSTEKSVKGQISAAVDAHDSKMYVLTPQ
Sequence of Ferritin light chain (Equus caballus) (P02791 2-175 limits assumed): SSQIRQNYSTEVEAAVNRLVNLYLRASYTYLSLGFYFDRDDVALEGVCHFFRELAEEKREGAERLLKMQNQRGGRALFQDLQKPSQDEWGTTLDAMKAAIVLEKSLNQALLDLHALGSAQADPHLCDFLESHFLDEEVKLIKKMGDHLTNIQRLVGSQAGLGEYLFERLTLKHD

Consider `COC(=O)N1CCN(C(=O)Cc2ccc(Cl)c(Cl)c2)[C@H](CN2CCCC2)C1`, for which the Potency result in test [1] and in test [3] was “inactive” each time. Moreover, the molecule was called inactive in test [2], in test [4], in test [5] and in test [6].

Turning to `COc1ccc(CNC(=O)/C=C\c2ccc3[nH]cc(CCN(C)C)c3c2)cc1`, the Potency entry in [7], in test [8] and in test [3] was “inactive” in each case. Moreover, the result in [2], in test [4], in test [5] and in test [6] was inactive.

For `NC[C@H](CP(=O)(O)O)c1ccc(Cl)cc1`, the Potency entry in [1], in test [9] and in test [3] was “inactive” each time. The call in test [2], in test [4], in test [5] and in [6] was inactive.

`CC1=C(O)C(=O)[C@H]2O[C@@H]2C1=O`: the Potency in test [8] is 158 nM (active).

Turning to `C(=C/c1ccccc1)/CN1CCN(CCOC(c2ccccc2)c2ccccc2)CC1`, the Potency in [7] is 5010 nM (active).

For the molecule `Oc1ccc2c3c1O[C@H]1c4oc5ccccc5c4C[C@]4(O)[C@H](C2)N(CC2CC2)CC[C@@]314`, the activity change, negative = inhibition in [10] is -24.9%. In addition, the outcome in test [2], in test [4], in test [5] and in [6] was inactive.

In the case of `O=C(Cc1ccc(Cl)c(Cl)c1)N1CCCC[C@H]1CN1CCCC1`, the Potency in test [8] is 6310 nM (active). Also, the molecule was classed as inactive in test [2], in [4], in test [5] and in test [6].

As for `O=C1C2CCN(CC2)C1(CO)CO`, the Potency in test [7] is 63.1 nM (active); in test [8], 631 nM (active).

Regarding `C[N+]1(C)CCc2cc3c(cc2C1C1OC(=O)c2c1ccc1c2OCO1)OCO3` (stereo not drawn), the Potency entry in test [11], in test [12], in test [13], in [15], in test [16] and in test [17] was “inactive” each time. The molecule was classed as inactive in [14] and in test [18]. Besides, the activation in test [19] is 0.938%.

Turning to `S=C=Nc1cccc(C2(N3CCCCC3)CCCCC2)c1`, the Potency result in [7] and in test [8] was “inactive” each time.

For the molecule `CCN1C[C@]2(COC(=O)c3ccccc3N3C(=O)C[C@H](C)C3=O)CC[C@H](OC)[C@@]34[C@@H]5C[C@H]6[C@H](OC)[C@H]5[C@](O)(C[C@@H]6OC)[C@@](O)([C@@H](OC)[C@@H]23)[C@@H]14`, the Potency entry in test [7] is “inactive”.

Take `C[C@@H]1O[C@@H](O[C@H]2C[C@@H](O)[C@]3(CO)[C@@H]4C(CC[C@]3(O)C2)[C@@]2(O)CC[C@H](C3=CC(=O)OC3)[C@@]2(C)C[C@H]4O)[C@H](O)[C@H](O)[C@H]1O` (stereo partly drawn): the Potency result in [11], in test [12], in [13], in [15] and in [16] was “inactive” in each case. Further, the result in test [14] and in [18] was inactive. In [17], the Potency is 100 nM (active). The activation in test [19] was 0.375%.

With `CC[C@]1(C2=NCCN2)Cc2ccccc2O1`, in test [10], the activity change, negative = inhibition was -18.1%. Besides, in test [3], the Potency entry is “inactive”. The call in [4], in test [5] and in [6] was inactive.

On to `CC(C)n1cnc2c(C(=O)N[C@H]3CN4CCC3CC4)cc(Cl)cc21`, for which the Potency in test [7] is 398 nM (active).

On to `COc1ccc2[nH]cc(CCN(C)C)c2c1`, for which the Potency entry in [7], in test [1], in test [9], in test [3], in [11] and in [12] was “inactive” each time. Besides, the Potency result in test [13], in test [15], in [16] and in [17] was “inactive” each time. Further, the molecule was called inactive in test [2], in test [4], in test [5], in [6], in [14] and in [18]. Also, the activation in [19] is 0.688%.
